Laboratory results reported in PubChem BioAssay AID1159580 (chemical genetic matrix, 2015).
The campaign covered roughly 5,500 compounds. About 2,000 (36%) were called active. Roughly 18% stayed inconclusive and do not appear here. No stated cut-off is given here; in the data, active means normalized growth mostly below about 0.91 (no sharp cut-off); inconclusive means no clear call, values can overlap the other calls; inactive means mostly above about 0.92. Some of the results follow.

Experiment: chemical genetic growth profiling, strain panel (AID 1159580);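 further: tested at 20 µM; growth read once vehicle control cultures reached saturation at 30 °C; 1 = growth at the plate median or of vehicle wells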
Conditions: S. cerevisiae deletion strains, growth OD
[1] = locus YAR019C, strain CDC15, stronger effect = lower value
[2] = locus YBL105C, strain PKC1, stronger effect = lower value
[3] = locus YBR135W, strain CKS1, stronger effect = lower value
[4] = locus YBR136W, strain MEC1, stronger effect = lower value
[5] = locus YBR160W, strain CDC28, stronger effect = lower value
[6] = locus YDL017W, strain CDC7, stronger effect = lower value
[7] = locus YDL028C, strain MPS1, stronger effect = lower value
[8] = locus YDL101C, strain DUN1, stronger effect = lower value
[9] = locus YDL108W, strain KIN28, stronger effect = lower value
[10] = locus YDL132W, strain cdc53, stronger effect = lower value
[11] = locus YDL214C, strain PRR2, stronger effect = lower value
[12] = locus YDR052C, strain DBF4, stronger effect = lower value
[13] = locus YDR054C, strain cdc34, stronger effect = lower value
[14] = locus YDR226W, strain ADK1, stronger effect = lower value
[15] = locus YDR477W, strain SNF1, stronger effect = lower value
[16] = locus YER123W, strain YCK3, stronger effect = lower value
[17] = locus YER133W, strain GLC7, stronger effect = lower value
[18] = locus YFL009W, strain cdc4, stronger effect = lower value
[19] = locus YFL029C, strain CAK1, stronger effect = lower value
[20] = locus YFR003C, strain YPI1, stronger effect = lower value
[21] = locus YFR019W, strain FAB1, stronger effect = lower value
[22] = locus YFR028C, strain CDC14, stronger effect = lower value
[23] = locus YGR040W, strain KSS1, stronger effect = lower value
[24] = locus YGR052W, strain FMP48, stronger effect = lower value
[25] = locus YGR092W, strain DBF2, stronger effect = lower value
[26] = locus YHR030C, strain SLT2, stronger effect = lower value
[27] = locus YHR079C, strain IRE1, stronger effect = lower value
[28] = locus YHR082C, strain KSP1, stronger effect = lower value
[29] = locus YHR205W, strain SCH9, stronger effect = lower value
[30] = locus YIL147C, strain SLN1, stronger effect = lower value
[31] = locus YJL095W, strain BCK1, stronger effect = lower value
[32] = locus YJL128C, strain PBS2, stronger effect = lower value
[33] = locus YJL157C, strain FAR1, stronger effect = lower value
[34] = locus YJR016C, strain ILV3, stronger effect = lower value
[35] = locus YJR066W, strain TOR1 (second series), stronger effect = lower value
[36] = locus YJR066W, strain TOR1, stronger effect = lower value
[37] = locus YKL048C, strain ELM1, stronger effect = lower value
[38] = locus YKL067W, strain YNK1, stronger effect = lower value
[39] = locus YKL101W, strain HSL1, stronger effect = lower value
[40] = locus YKL193C, strain SDS22, stronger effect = lower value
[41] = locus YKL203C, strain TOR2, stronger effect = lower value
[42] = locus YLR113W, strain HOG1, stronger effect = lower value
[43] = locus YLR133W, strain CKI1, stronger effect = lower value
[44] = locus YLR403W, strain SFP1, stronger effect = lower value
[45] = locus YML070W, strain DAK1, stronger effect = lower value
[46] = locus YMR001C, strain CDC5, stronger effect = lower value
[47] = locus YMR205C, strain PFK2 (second series), stronger effect = lower value
[48] = locus YMR277W, strain FCP1, stronger effect = lower value
[49] = locus YNL006W, strain LST8, stronger effect = lower value
[50] = locus YNL020C, strain ARK1, stronger effect = lower value
[51] = locus YNL161W, strain CBK1, stronger effect = lower value
[52] = locus YNL183C, strain NPR1, stronger effect = lower value
[53] = locus YNL207W, strain RIO2, stronger effect = lower value
[54] = locus YNL222W, strain SSU72, stronger effect = lower value
[55] = locus YNL307C, strain MCK1 (second series), stronger effect = lower value
[56] = locus YOL078W, strain AVO1, stronger effect = lower value
[57] = locus YOL136C, strain PFK27, stronger effect = lower value
[58] = locus YOR061W, strain CKA2, stronger effect = lower value
[59] = locus YOR119C, strain RIO1, stronger effect = lower value
[60] = locus YOR231W, strain MKK1, stronger effect = lower value
[61] = locus YOR329C, strain SCD5, stronger effect = lower value
[62] = locus YPL031C, strain PHO85, stronger effect = lower value
[63] = locus YPL153C, strain RAD53, stronger effect = lower value
[64] = locus YPL204W, strain HRR25, stronger effect = lower value
[65] = locus YPL209C, strain IPL1, stronger effect = lower value
[66] = locus YPL256C, strain CLN2, stronger effect = lower value
[67] = locus YPR025C, strain CCL1, stronger effect = lower value
[68] = locus YPR106W, strain ISR1, stronger effect = lower value
[69] = locus YPR111W, strain DBF20, stronger effect = lower value
[70] = strain NNK1, stronger effect = lower value
[71] = strain TSCII, stronger effect = lower value

Measured: normalized growth

Cc1nc(C(F)(F)F)c(C(=O)O/N=C(/N)c2ccc(Cl)cc2)s1
active: [42] 0.79 | [66] 0.795
inactive: [1] 0.98 | [2] 0.975 | [3] 0.98 | [4] 0.968 | [5] 0.983 | [6] 0.988 | [7] 0.974 | [8] 0.994 | [9] 0.98 | [10] 0.997 | [11] 0.967 | [12] 0.988 | [13] 1 | [14] 0.991 | [15] 0.942 | [16] 0.92 | [17] 0.942 | [18] 0.974 | [19] 0.983 | [20] 0.982 | [21] 0.938 | [22] 0.98 | [23] 0.941 | [24] 0.952 | [25] 0.933 | [26] 0.999 | [27] 0.83 | [28] 1.14 | [29] 0.921 | [30] 0.978 | [31] 0.818 | [32] 0.978 | [33] 0.952 | [34] 0.984 | [35] 0.926 | [36] 1.06 | [37] 1 | [38] 0.974 | [39] 0.983 | [40] 0.954 | [41] 1.03 | [43] 0.948 | [44] 0.905 | [45] 0.939 | [46] 0.973 | [47] 0.941 | [48] 0.974 | [49] 0.985 | [50] 0.945 | [51] 0.984 | [52] 0.876 | [53] 0.972 | [54] 0.977 | [55] 0.963 | [56] 0.97 | [57] 0.946 | [58] 0.948 | [59] 0.983 | [60] 0.831 | [61] 0.974 | [62] 0.947 | [63] 0.937 | [64] 0.921 | [65] 0.982 | [67] 0.993 | [68] 0.987 | [69] 0.976 | [70] 0.995 | [71] 0.974

CCCC1c2ccsc2CCN1C(=S)Nc1ccc(Cl)cc1Cl (stereo not drawn)
inactive: [1] 0.969 | [2] 0.971 | [3] 0.983 | [4] 0.972 | [5] 0.984 | [6] 0.973 | [7] 0.971 | [8] 0.984 | [9] 0.987 | [10] 0.98 | [11] 0.984 | [12] 0.981 | [13] 0.962 | [14] 0.968 | [15] 0.974 | [16] 0.952 | [17] 0.968 | [18] 0.971 | [19] 0.967 | [20] 0.975 | [21] 0.986 | [22] 0.963 | [23] 0.959 | [24] 1 | [25] 0.946 | [26] 0.922 | [27] 0.975 | [28] 0.987 | [29] 0.878 | [30] 0.973 | [31] 0.961 | [32] 0.946 | [33] 0.981 | [34] 0.972 | [35] 0.946 | [36] 0.981 | [37] 0.975 | [38] 0.97 | [39] 0.964 | [40] 0.969 | [41] 1.02 | [42] 0.897 | [43] 0.974 | [44] 0.931 | [45] 0.944 | [46] 0.977 | [47] 0.968 | [48] 0.977 | [49] 0.991 | [50] 0.986 | [51] 0.98 | [52] 0.966 | [53] 0.97 | [54] 0.976 | [55] 0.973 | [56] 0.974 | [57] 0.958 | [58] 0.964 | [59] 1.02 | [60] 0.978 | [61] 0.974 | [62] 0.966 | [63] 0.971 | [64] 0.985 | [65] 0.974 | [66] 0.932 | [67] 0.983 | [68] 0.973 | [69] 0.959 | [70] 0.965 | [71] 0.959

CCC1CCC(C)N(C(=S)Nc2ccc(Br)cc2C)C1 (stereo not drawn)
inactive: [1] 0.965 | [2] 0.976 | [3] 0.955 | [4] 0.971 | [5] 0.953 | [6] 0.966 | [7] 0.961 | [8] 0.958 | [9] 0.96 | [10] 0.956 | [11] 0.987 | [12] 0.969 | [13] 0.953 | [14] 0.963 | [15] 0.955 | [16] 0.936 | [17] 0.961 | [18] 0.956 | [19] 0.963 | [20] 0.978 | [21] 0.995 | [22] 0.967 | [23] 0.963 | [24] 1.11 | [25] 0.964 | [27] 0.979 | [28] 1.05 | [29] 0.993 | [30] 0.968 | [31] 0.913 | [32] 0.927 | [33] 0.986 | [34] 0.964 | [35] 1.01 | [36] 0.987 | [37] 0.956 | [38] 1 | [39] 0.95 | [40] 0.951 | [41] 1.05 | [42] 0.924 | [43] 0.98 | [44] 0.992 | [45] 0.958 | [46] 0.961 | [47] 0.973 | [48] 0.962 | [49] 0.966 | [50] 0.974 | [51] 0.948 | [52] 0.967 | [53] 0.957 | [54] 0.963 | [55] 0.948 | [56] 0.959 | [57] 0.964 | [58] 0.948 | [59] 1.08 | [60] 0.957 | [61] 0.968 | [62] 0.968 | [63] 0.955 | [64] 0.969 | [65] 0.967 | [66] 0.906 | [67] 0.959 | [68] 0.978 | [69] 0.979 | [70] 0.962 | [71] 0.95
active: [26] 0.84
